Screen size: about 53,000 sequences; about 3,700 (7%) were called active.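 Rule for the calls: active = gene knockdowns whose robust z-score for IL-1 alpha signal is at least 2 or at most -2, so actives lie on both sides; inactive = the rest.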 This excerpt belongs to a sample that is enriched for actives.
assay: Components of the Cytosolic LPS Sensing Pathway: Gene Identification via Genome-wide siRNA Screen; settings: RAW264.7 macrophages, IL-1a HTRF, actives lie on both sides, screened at 100 nM (by protocol), cells primed 5 h with Pam3CSK4 first;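 note: robust z of the log signal after scaling to non-targeting control siRNA wells of the plate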
Outline: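 Using IL-1a HTRF as read-out, the screen measured release from RAW264.7 cells after 48h siRNA knockdown (100 nM), 5 h Pam3CSK4 priming and 24 h cytosolic LipidA. Values were expressed relative to negative-control wells as robust z-scores.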

z-score, inactive:
GGCUAGGUAAUCACUGGGUTT against Fate1 0.987, GGAUGAAUCUGAAGAUUCCTT against Nol3 0.113, GGAUUUCCUGUUCUUUCUATT against Prmt5 0.168, CCUACGCCAAGCAGUAUGATT against Mcm3 0.286, AUUGUAGCAGUGAAUUGGATT against Pdia6 -0.121, GGACUAUGUGGCCCAGUGUTT against Nat8f5 -1.11, GGAUACCUGAAAAUUGAUATT against Npr1 -0.667, CCUGCUCUUCGUUAUCUUGTT against Olfr552 1.59, CCUAUGAGGAGGUACUAAATT against Itih1 -0.0512, GGUAUUCCAAUAACUGUACTT against Fip1l1 -0.269, GGCUUAUUGGAAGAGGACGTT against Ier5 0.559, GCCUUUACACUAAUGAUAATT against Cilp 0.455, GGGAACAAGGAACUCAAAGTT against Cadm1 1.69, GCAGAUAUUUUUGUAAGCATT against Csmd1 -0.644, CCACCGGAAUGACAUAAUGTT against Klk11 -0.578, GGAUGAGUUAAGUUUCUCATT against Sh3d19 -1.57, GGGAAGAGAGACGAAAAAATT against Nufip1 1.13, GGAAUGAGAAGAGAGGAUCTT against Rpp25 -0.239, GGUCAAACUGAAGAAGGAGTT against Slc7a7 -1.24, CGGGCAAUGUCAGAUUGUGTT against Vmn1r75 1.41, GGGUCUUCUUCCUGAGUGUTT against Ak8 -1.67, CCAAUAUGCUCAGUAUUACTT against Eya4 -1.36, GGGCUCCUGGUUUAGUAAUTT against Zfp59 1.04, GGACCACCUAAGUUUAAGCTT against Pde6g -0.557, GCUAAUGAUUUCCGCUUUGTT against Tyw1 0.367, GGUCCUCUCAGACAUGAAGTT against Pagr1a -0.237, GCCUGUGGCUUAAACUUCATT against Vat1l 0.11, GGUGUUUAAGGAUGAACAATT against L3mbtl3 0.104, GGCUAUUUUGGCUUGUAAATT against Jam2 -0.504, GGACGAGAUGAACAGCCUCTT against Chkb 0.0671, GGCUGGUCAAAAUUUGGAATT against Cdca2 -0.9, GGUCAUCGAAUCUGGAGUATT against Pyroxd1 -0.282, GGUCCUUAGGUGACCUCCUTT against Lrrc20 -0.249, GCCUUGUUACAAAUAGUCGTT against Tcf12 0.266, GGGUUGGAUAGAAUAUUGUTT against Xk 1.4, GGGAAGAUCUUCAGGAAAATT against Cbr3 1.1, GGAUGUCCUUGACUUUAAATT against Atp6v0a4 0.704, GGUUUUAUGCAUUAGCUCCTT against Lipf 0.502, GGAAAUUUUUUCCUUUCCUTT against Olfr211 -0.638, GGAAUUGAGACCCAAUAUUTT against Cnot7 -0.353, GGGUAACUAUUGGACUAACTT against Gabrq -0.262, CCAGUUGAGUCACUUACUGTT against Borcs7 0.667, GGAAAUUACCUUGAUGAUGTT against Anxa4 -1.59, GGACCAGCCAUACCUGUGATT against Ndufa7 -1.93, CCAUGUGCUGUGCACUACGTT against Chst14 0.358, CCGCUCACGUGAAAAAGUUTT against Tars2 0.327, GGAGAAGCAUUAUUUUGAATT against Myb 0.798, GGCUUCUAUUGCCAUAAUGTT against Olfr380 0.568, GGCACUGCUAUUAACUACATT against 4933414I15Rik -0.906, GGAAAAGGAAGAACUGAUUTT against Sptlc1 -0.477, GGGCUCCACAUGUUUGCAUTT against Ehmt1 0.392, GGAACUAUCCAGUAGGUAGTT against Mill2 0.846, GGAAUCAUAUCAGAAACUATT against Pde4b -0.475, GGGAUUCUUUUUGUGGAAATT against Trim62 0.636, GCAAGAGACCUUGUUAUAGTT against Cttnbp2nl -0.426, GGGAGUUUUUAUAUGGUUUTT against Ybey 1.27, CCAACAAAAACGUACUUUGTT against 9530091C08Rik 1.24, GCGGAAAUCUAAUUGCUUGTT against Kat5 -0.0418, GCCUGGUACAGAACCAGUATT against Ntsr2 0.547, CCGUAGAGAUCAACAACACTT against Npepl1 0.799, GCGACGAGAAGAAUCUGCUTT against Mtcl1 -0.641, GGGACUCUUCUACGAGUUUTT against Lims2 0.836, GGUCGCUGGAGACCUUAGUTT against Hjurp -1.88, CCCUUUAGCUUCCUAAUGUTT against Rhag 0.11, GCAAAUAUUGGCCACUCUCTT against Prpf19 -0.523, GGAACUUUUUCAGAGCUCUTT against Senp3 -1.6, GCUCCUAUUACUGAAUUUATT against Olfr749 -0.445, GGAUCUUACUAUCACCAGCTT against Foxf1 1.99, GCAGUCUCACCUGAACAGATT against Eppin 0.43, GGCCUUAGGAAUCAAGUUGTT against 9530053A07Rik 1.24, GGAUUACACACCUACGAUCTT against Taf10 -1.63, CCUCUGUUGAACCAUCAUUTT against Gpr21 0.127, GGCUGUAUACCAAUAAAAATT against B4galt6 -0.855, GGAUAAAGGCAAAGACAAATT against Rsrc1 0.891, GGAUGUAACAUUUCUUCAATT against Rmi1 0.567, GCAGCAUUGACUGAAGAUCTT against Lce1m -0.316, CGCAGUGGACUCAUCUUGATT against Sestd1 -0.65, GGCAGCUUAGCUGUUCGUCTT against Socs4 -0.664, GCUUUAGUACAGGCCUCUATT against Tent4a 0.444, GGGCCAAUAAAGCAACUGCTT against Laptm5 0.704, GGACACUGCAAAAGAGGAGTT against Defa4 1.37, GGUGUGUUAAUUUCUAGAUTT against Frs2 0.945, CGGCAGUCGUGAGACAUAUTT against Camk1d -1.01, CCAUUCGAGAUGAGAAGAATT against Gcc1 -0.287, GGAAGUCUACAAGUGGCCATT against Nr1d1 -0.467, GGCUCUCAAUGAUCAUCAUTT against Aldob -0.423, GGAUCUUCUACACAGUAAATT against Ppp2r3d -0.0431

z-score, active:
GGAAGAUCAGCCAUACUAGTT against Klrb1f 2.12, GGUGAGGUAGGUUACUCAGTT against Reps1 -2.16, GGUUCAGAUGGGAAAAAGGTT against Khdrbs2 -2.41, CCACAGAGUUCCUAUACAATT against Pfkl -2.52, GGAGAAGUUUGAAGAGAUGTT against Cct5 -2.24, GGCUCUAACUGUGAGAAGATT against Dll3 -2.44, GGAUCAUAUAUGAAGCACATT against Mybl1 -2.16, GGGUAUUAAAACCUCACUUTT against 4931406H21Rik -2.58, UCUCCUUCAUUCCAUGUAUTT against Olfr441 -2.18, GGAGAAACCAGGAUCUAUUTT against Rnf14 2.22, GGACAACAUUAUAGGAAAGTT against Neu3 2.36, GCCCAAACGAAAAAUGGCCTT against Abl1 2.95, GGCAAAUUAGCUAGUAUCATT against Rai2 -2.2, CCGCUGAAAAUGGAAGUUATT against Mrgprb4 -2.21, CGUCCUAGGAAUCUACUUUTT against Itgad 2.63, GGGUCCUUUUUCACAUGGUTT against Asph 2.82, CCUCAAUUGCAUGUGACCUTT against Itgb1bp1 -2.32, CCACCAAGGAGACAUAGAUTT against Nans 2.85, GCAGGACAAGGACAACACUTT against Dyrk2 -2.1, GGAUAGAGCACAGAUCCAGTT against St8sia5 2.38, GGAGACAUUCCUGAAAGCUTT against Ankrd2 -2.09

Source: PubChem BioAssay AID1508600 (Functional Genomics Laboratory (NCATS/FGL), 2020)
